Results taken from PubChem BioAssay (Tox21).
Several values for one entry are separate records, joined by “and”; a condition that tells them apart may be missing. Identical values can stand only once. Results filed as inconclusive are left out. A call without a number means that no potency is given here. A structure can be active in one record and inactive in another. Activity calls are given as the source filed them. Calls follow the shape of the dose curve; as a rule, active = well fitted inhibition curve with a large enough effect in the signal ratio in the repeat runs, with a control signal flat; inconclusive = weak or mixed curves, or effect the other way; inactive = flat fitted curve, though single readings scatter; the % refers to the signal ratio.

Target: D(2) dopamine receptor (Homo sapiens) (UniProt P14416)
Sequence (P14416 whole entry, looked up): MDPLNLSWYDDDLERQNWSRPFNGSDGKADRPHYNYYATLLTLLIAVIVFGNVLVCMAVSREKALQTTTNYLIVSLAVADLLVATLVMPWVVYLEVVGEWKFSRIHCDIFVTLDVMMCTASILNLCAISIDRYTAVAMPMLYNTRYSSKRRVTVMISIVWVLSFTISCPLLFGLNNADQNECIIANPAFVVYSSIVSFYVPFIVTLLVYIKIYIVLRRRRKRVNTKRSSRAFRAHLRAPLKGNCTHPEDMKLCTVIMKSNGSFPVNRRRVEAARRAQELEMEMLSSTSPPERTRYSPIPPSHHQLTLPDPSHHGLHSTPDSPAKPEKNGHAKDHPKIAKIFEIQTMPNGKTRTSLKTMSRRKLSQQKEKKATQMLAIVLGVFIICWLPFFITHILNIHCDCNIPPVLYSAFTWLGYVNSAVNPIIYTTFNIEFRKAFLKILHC
Assay: Dopamine D2 receptor (DRD2) small molecule antagonists, cell-based qHTS assay (AID 1963595)
In short: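 Stable D2 receptor HEK293 line, 24 h after seeding. Compound preincubated 10 min, then quinpirole (12 nM) with forskolin analogue NKH477 (200 nM), 30 min, room temperature. Detection by time-resolved FRET of cAMP.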
Potency is read from the fitted curve at half-maximal effect.

Structure (SMILES) | Potency | activity change, negative = inhibition
COc1ccc(C#N)cc1 | inactive | 
CC1=CCC(C(C)(C)O)CC1 (stereo not given) | inactive | 
CC(C)COC(=O)c1ccc(N)cc1 | inactive | 
OC/C=C/CO | inactive | 
Cc1ccc(-c2ccccc2)cc1 | inactive | 
O=C(CCN1CCN(CCO)CC1)N1c2ccccc2Sc2ccc(C(F)(F)F)cc21 | inactive | 
C=CC(=O)OCCOC1C2CCC1C1CC=CC12 (stereo not given) |  | 7.6% [at 18.9 µM] (inactive)
CC(C)(C)NCCO | inactive | 
FC(F)(F)c1ccccc1Cl | inactive | 
CC(=O)OCCOCCOCCOC(C)=O | inactive | 
O=C(O)CNC(=O)c1ccccc1I | inactive | 
CS(=O)(=O)O | inactive | 
CC1=C(O)C(=O)C(C)O1 (stereo not given) | inactive | 
Cc1ccc(C(C)(C)C)cc1 | inactive | 
CCCCOCCOCCOCCO | inactive | 
CC(=O)OC/C=C/c1ccccc1 | inactive | 
CC(=O)c1ccc2c(c1)CCCC2 | inactive | 
O=[Si]=O | inactive | 
Cc1ccc(N(C)C)cc1 | inactive | 
CC(O)CNCC(C)O (stereo not given) | inactive | 
CCOC(=O)CN1CCCC1=O | inactive | 
CCCCN(CCO)CCO | inactive | 
NNc1nncc2ccccc12 | inactive and 10.3 µM (active) | 
OCC1CC2CC1C1CCC(CO)C21 (stereo not given) | inactive | 
Cc1cc(C)cc(N)c1 | inactive | 
Nc1ccc2c(S(=O)(=O)O)cccc2c1S(=O)(=O)O | inactive | 
OCCCC1CCCCC1 | inactive | 

Structure (SMILES) | Potency | activity change, negative = inhibition
CCC(=O)OC(C)(C)C1CC=C(C)CC1 (stereo not given) | inactive | 
CC(=O)NCCO | inactive | 
CCCC(C)C(O)CC (stereo not given) | inactive | 
CC(CCC(=O)O)C(=O)O (stereo not given) | inactive | 
CCOC(=O)c1c(C)n(C)c2ccc(O)cc12 | inactive | 
CCCCCCCCCCCCI | inactive | 
CC1=C(C=O)C(C)(C)CC=C1 | inactive | 
CCC(CC)C(C)CCOC(C)=O (stereo not given) | inactive | 
CC1(C)C(O)C(C)(C)C1O (stereo not given) | inactive | 
CCCCCCCCCC(C)=O | inactive | 
OCCC(F)(F)C(F)(F)C(F)(F)C(F)(F)C(F)(F)C(F)(F)F | inactive | 
Clc1nc(Cl)c(Cl)c(Cl)c1Cl | inactive | 
CC(=O)CC(N)=O | inactive | 
CCN(CC)CC(=O)OCC(=O)[C@@]1(O)CC[C@H]2[C@@H]3CCC4=CC(=O)CC[C@]4(C)[C@H]3[C@@H](O)C[C@@]21C | inactive | 
CC(C)OC(C)C | inactive | 
CCCCCCCOC(C)=O | inactive | 
C[C@@H]1NC(=O)[C@@H](N)CNC(=O)[C@H](C2CCNC(N)=N2)NC(=O)/C(=C/NC(N)=O)NC(=O)[C@H](CNC(=O)C[C@@H](N)CCCN)NC1=O (stereo not given in full) |  | -5.12% [at 0.348 µM] (inactive)
O=[N+]([O-])c1ccc2c(c1)Cc1ccccc1-2 | inactive | 
CCCCCCc1ccc(-c2ccc(C#N)cc2)cc1 | inactive | 
O=C(O)CCS | inactive | 
O=C1OC[C@H](Cc2cccc(O)c2)[C@H]1Cc1cccc(O)c1 | inactive | 
O=c1cc(CO)occ1O | inactive | 
Cc1ncsc1CCO | inactive | 
C[Si](C)=O |  | 6.58% [at 8.38 µM] (inactive)
COCC(O)CO (stereo not given) | inactive | 
CCOCCOC(=O)/C=C/c1ccc(OC)cc1 | inactive | 
CCCCCCCCSCC | inactive | 

Structure (SMILES) | Potency | activity change, negative = inhibition
Cn1c(=O)c2[nH]c(Br)nc2n(C)c1=O | inactive | 
OCc1c2ccccc2cc2ccccc12 | inactive | 
c1ccc(CNCc2ccccc2)cc1 | inactive | 
CCC(C)C(=O)OCCc1ccccc1 (stereo not given) | inactive | 
O=S(=O)(O)C(F)(F)F | inactive | 
CC1CC(OC(=O)c2ccccc2O)CC(C)(C)C1 (stereo not given) | inactive | 
CC(CO)Oc1ccccc1 (stereo not given) | inactive | 
CC(C)C1CCC(O)CC1 (stereo not given) | inactive | 
C/C(=C1\CCOC(=O)S1)N(C=O)Cc1cnc(C)nc1N | inactive | 
CCCCC(O)/C=C(C)/C=C/C=C/C(=O)N1CCCC1=O (stereo not given) | inactive | 
CCC(OCCCOC)OC(C)=O (stereo not given) | inactive | 
CCCCOC(O)CC (stereo not given) | inactive | 
O=C1NC(c2ccccc2)(c2ccccc2)C(=O)N1COP(=O)(O)O | inactive | 
CC(C)(C)CC(C)(C)c1ccc(O)c(-n2nc3ccccc3n2)c1 | inactive | 
CCCCCC=O | inactive | 
C=CC(C)CCC=C(C)C (stereo not given) | inactive | 
Cc1ccccc1OCC1CO1 (stereo not given) | inactive | 
Cc1cc(C)cc(OCC2CNC(=O)O2)c1 (stereo not given) | inactive | 
CO[Si](CCCCl)(OC)OC | inactive | 
CCCCOC(=O)C(=O)OCCCC | inactive | 
CC(=O)N[C@H]1[C@H]([C@H](O)[C@H](O)CO)OC(C(=O)O)=C[C@@H]1N=C(N)N | inactive | 
CN(C)c1cc(NC(=O)CNC(C)(C)C)c(O)c2c1C[C@H]1C[C@H]3[C@H](N(C)C)C(=O)C(C(N)=O)=C(O)[C@@]3(O)C(=O)C1=C2O | inactive | 
NC[C@H]1O[C@H](O[C@H]2[C@H](O)[C@@H](O[C@H]3O[C@H](CO)[C@@H](O)[C@H](N)[C@H]3O)[C@H](N)C[C@@H]2N)[C@H](N)[C@@H](O)[C@@H]1O |  | 13% [at 18.9 µM] (inactive)
FC(F)(F)C(F)(F)C(F)(F)C(F)(F)C(F)(F)C(F)(F)CCI | inactive | 
C=C(C)C(=O)OCCOP(=O)(O)O | inactive | 
NC(=O)Nc1ccc(Cl)cc1 | inactive | 
O=C(O)c1cc(=O)c2ccccc2o1 | inactive | 

Structure (SMILES) | Potency | activity change, negative = inhibition
O=C(O)C1CCC(C(=O)O)CC1 (stereo not given) | inactive | 
NNS(=O)(=O)c1ccc(Oc2ccc(S(=O)(=O)NN)cc2)cc1 | inactive | 
CC(=O)NCc1c(I)c(NC(C)=O)c(I)c(C(=O)O)c1I | inactive | 
N=C(N)c1ccc2cc(OC(=O)c3ccc(N=C(N)N)cc3)ccc2c1 | inactive | 
O=C(O)c1ccc([N+](=O)[O-])cc1 | inactive | 
CCC(C)NC(N)=O (stereo not given) | inactive | 
CCCC/C=C\CCCCCCCCCC=O | inactive | 
c1ccc2cc3c4ccccc4c4ccccc4c3cc2c1 | inactive | 
COCCCOc1cc(C[C@@H](C[C@H](N)[C@@H](O)C[C@H](C(=O)NCC(C)(C)C(N)=O)C(C)C)C(C)C)ccc1OC | inactive | 
COc1cccc(OC)c1 | inactive | 
CCSC(=O)N(CC)CC | inactive | 
CC(C)(C)c1ccc(C=O)cc1 | inactive | 
CCCOCCOCCOCCO | inactive | 
CCCc1ccc(O)cc1 | inactive | 
O=S(=O)(O)c1cc(O)c(O)c(S(=O)(=O)O)c1 | inactive | 
O=C(O)c1cccc(C[C@@H]2COc3ccc(OCc4nc5cc(F)ccc5s4)cc3[C@@H]2O)c1 | inactive | 
O=C(O)CNC(=O)c1ccc(CO)o1 | inactive | 
COC(=O)c1ccccc1C | inactive | 
Nc1ccc(S(=O)(=O)Nc2ccc(Cl)nn2)cc1 | inactive | 
CCOCCOCC | inactive | 
CCc1occc(=O)c1O | inactive | 
NC(=O)CCCCC(N)=O | inactive | 
CC(=O)c1cc2ccccc2s1 | inactive | 
CCCCCCCCc1ccc(Nc2ccc(CCCCCCCC)cc2)cc1 | inactive | 
